Source: PubChem BioAssay (National Center for Advancing Translational Sciences (NCATS))
A selection: hits, their analogues and other compounds. The true share with any hit is near 10%.
hNpr1 antagonist: Natriuretic polypeptide receptor (hNpr1) antagonism - Primary qHTS; HEK293 hNpr1 GloSensor cGMP, ANP-stimulated luminescence; hit rate 1.6% among 76,000; AID 1347048, 2019; Potency, µM (titrated, usually from 46.3 µM), for the others: at the highest dose activity change, negative = inhibition, hits mostly inhibitors; Atrial natriuretic peptide receptor 1 (Homo sapiens), P16066; calls by dose curve; also: nearly all actives have a fitted effect of over 60% in size
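HEK293 cells stably expressing human Npr1 and cGMP GloSensor pGS-40F, loaded 2 h with 2% GloSensor reagent, given compound 30 min at room temperature. Luminescence read before and 20 min after 0.1 nM hNppA.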
3T3 cytotox: Cytotoxic Profiling in NIH 3T3 Cell Line of Diverse Libraries Using Quantitative High-Throughput Screening. NIH 3T3 viability, CellTiter-Glo ATP luminescence, 48-72 h. Potency, µM (top dose mostly 96.7 µM), for inactives: at the highest dose activity change, negative = cytotoxicity, hits mostly inhibitors. hit rate 4.3% among 94,000. AID 1345082, 2018; also: nearly all actives have a fitted effect of over 55% in size
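ATP-dependent luminescence (CellTiter-Glo) served as the viability signal for NIH 3T3 cells treated with compound for 48 or 72 hr at 37 °C.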
Luciferase inh: Firefly luciferase inhibition profiling of diverse chemical library using quantitative high-throughput screening. Potency, µM (top dose mostly 115 µM), usual class: inhibitors. Luciferin 4-monooxygenase (Photinus pyralis), P08659. hit rate 2.5% among 76,000. AID 1347043, 2019. purified P. pyralis luciferase, luminescence, biochemical; also: nearly all actives have a fitted effect of over 65% in size
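Purified P. pyralis luciferase (10nM final) in 50mM Tris acetate pH 7.5, 10mM Mg acetate, 0.01% Tween-20, 0.05% BSA with 10uM D-luciferin and 10uM ATP. Compounds titrated qHTS. Luminescence imaged on CCD.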
GPT2 inh: Primary qHTS assay for inhibitors of Glutamate pyruvate transaminase 2 (GPT2); Alanine aminotransferase 2 (Homo sapiens), Q8TD30; AID 1671188, 2021; Potency, µM (top dose mostly 57.7 µM), without a hit: top-dose activity change, negative = inhibition, most hits filed as inhibitors; hit rate 0.25% among 100,000; Recombinant GPT2, coupled pyruvate oxidase/HRP Amplex Red fluorescence; also: nearly all actives have a fitted effect of over 60% in size
Target sequence (Q8TD30 whole entry, looked up): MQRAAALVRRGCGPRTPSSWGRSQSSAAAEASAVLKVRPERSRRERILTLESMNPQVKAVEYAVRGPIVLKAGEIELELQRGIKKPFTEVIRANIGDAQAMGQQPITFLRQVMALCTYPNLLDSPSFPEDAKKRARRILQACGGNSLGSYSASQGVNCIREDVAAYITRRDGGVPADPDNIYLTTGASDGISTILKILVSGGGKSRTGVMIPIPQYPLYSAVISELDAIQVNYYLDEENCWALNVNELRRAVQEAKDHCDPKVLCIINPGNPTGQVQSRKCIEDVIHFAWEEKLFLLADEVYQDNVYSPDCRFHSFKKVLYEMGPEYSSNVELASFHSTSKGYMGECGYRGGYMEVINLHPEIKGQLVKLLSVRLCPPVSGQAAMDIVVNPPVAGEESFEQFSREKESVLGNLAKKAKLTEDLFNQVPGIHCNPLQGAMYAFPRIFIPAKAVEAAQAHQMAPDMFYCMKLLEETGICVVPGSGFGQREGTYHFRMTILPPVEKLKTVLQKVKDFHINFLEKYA
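Fluorescence read-out: pyruvate from GPT2 turnover coupled to pyruvate oxidase, HRP and Amplex Red (0.2mM ThPP, 0.2U/mL PO and HRP, 50uM Amplex final). Substrates 250uM a-KG, 2mM L-alanine; enzyme 10ng/uL; 30 min RT.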
HEK cytotox: Cytotoxic Profiling in HEK 293 Cell Line of Diverse Libraries Using Quantitative High-Throughput Screening | HEK 293 viability, ATP luminescence (CellTiter-Glo), 48-72 h | Potency, µM (top dose mostly 115 µM), for inactives: at the top dose activity change, negative = cytotoxicity, usual class: inhibitors | hit rate 6.6% among 94,000 | AID 1345083, 2018; also: nearly all actives have a fitted effect of over 60% in size
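HEK 293 cells at 250 cells/well were exposed to compounds by pintool transfer for 48 or 72 hr at 37 degree Celsius, 5% CO2. Viability was read as ATP-coupled luminescence with CellTiter-Glo after 10 min at room temperature.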
* = called active by the depositor; [ ] = dose if it differs, or a comment. Unless noted, calls follow the shape of the dose curve; as a rule, active = well fitted curve in the direction sought with a large enough effect; inconclusive = small, poorly fitted or top-dose-only effect, or another doubt; inactive = no such curve, though single readings can be large; an effect the other way counts as inactive or inconclusive. % is scaled to controls: 0 for no effect and ±100 for the full control effect; potency is read from the fitted curve at half-maximal effect.

`COc1ccc(C(=O)N2CCN(c3nccc(Nc4ccccc4OC)n3)CC2)cc1` gave 3T3 cytotox inconclusive, GPT2 inh inactive and HEK cytotox 40µM*.
Cc1cccc(C(=O)N2CCN(C(=O)c3nnn4c3COC(c3ccc(F)cc3)C4)CC2)c1 (stereo unspecified) was read as hNpr1 antagonist inconclusive, 3T3 cytotox -22%, Luciferase inh inactive, GPT2 inh inactive and HEK cytotox inconclusive.
CNC(=O)CCn1ncc2cc(OCc3ccccc3-c3cc(Cl)ccc3OC)ccc21 was read as hNpr1 antagonist -11%, 3T3 cytotox inconclusive, Luciferase inh inactive, GPT2 inh inconclusive and HEK cytotox inconclusive.
N[C@@H]1CC[C@H](C(=O)N2CCC(Oc3cccc(C(F)(F)F)c3)CC2)C1 was read as hNpr1 antagonist 3%, 3T3 cytotox inconclusive, Luciferase inh inactive, GPT2 inh -1% and HEK cytotox 45µM*.
Screening COCCn1ncc(N2CCCC(CC(=O)Nc3cccc(Cl)c3)C2)cc1=O (stereo unspecified) returned hNpr1 antagonist -3%, 3T3 cytotox -18%, Luciferase inh inactive, GPT2 inh inactive and HEK cytotox -6%.
For CC(C)N1CCC2(CC1)CN(C(=O)c1cnccn1)Cc1ccccc1O2 the results were 3T3 cytotox -20%, GPT2 inh inactive and HEK cytotox inactive.
Screening CCCN1CCCCC12Cc1ccccc1CN(C(=O)C1CCN(C)CC1)C2 (stereo unspecified) returned 3T3 cytotox inconclusive, GPT2 inh -5% and HEK cytotox inconclusive.
For CC(=O)N1CCN(C[C@@H]2C=C(C)[C@H](Cc3nnc(-c4ccccc4F)o3)C[C@H]2C(C)C)CC1 the results were hNpr1 antagonist -16%, 3T3 cytotox inconclusive, Luciferase inh inactive, GPT2 inh 5% and HEK cytotox inconclusive.
CN(CCNC(=O)c1cc2cn(C3CC3)cc2s1)C1CCCCC1 was read as hNpr1 antagonist 0%, 3T3 cytotox -11%, Luciferase inh inactive, GPT2 inh inactive and HEK cytotox inactive.
For CC1=C[C@@H](CN2C(=O)C(C)=C(C)C2=O)[C@H](C(C)C)C[C@H]1Cc1nc2ccccc2[nH]1 the results were hNpr1 antagonist inconclusive, 3T3 cytotox 25µM*, Luciferase inh inactive, GPT2 inh -14%[88.5 µM] and HEK cytotox 22µM*.
Screening COc1cccc(N2C(=O)NC(=NC3CCCCC3)C23CCN(Cc2ccc(N(C)C)cc2)CC3)c1 returned 3T3 cytotox -10%, GPT2 inh inactive and HEK cytotox -24%.
`CC(C)c1ccc(C(=O)N2CCC(n3c(=O)[nH]c4ccccc43)CC2)cc1` gave 3T3 cytotox -17%, GPT2 inh -14% and HEK cytotox inconclusive.
For CCNc1nccc(N2CCC(CC(=O)N(CC)CC)CC2)n1 the results were hNpr1 antagonist -6%, 3T3 cytotox inconclusive, Luciferase inh inactive, GPT2 inh 1% and HEK cytotox inconclusive.
`CNC(=O)C1CCCN1Cc1cccc(-c2ccc(C)c(Cl)c2)c1` (stereo unspecified) gave 3T3 cytotox 35µM* and HEK cytotox 25µM*.
Screening O=C(c1nccc2ccccc12)N1CCc2c(nc(-c3ccc(F)cc3)[nH]c2=O)C1 returned hNpr1 antagonist -12%, 3T3 cytotox 14µM*, Luciferase inh inactive, GPT2 inh inactive and HEK cytotox inconclusive.
CNC(=O)CCn1ncc2cc(OCc3ccccc3-c3ccc(OC)cc3)ccc21 was read as hNpr1 antagonist -1%[70.6 µM], 3T3 cytotox 89µM*, Luciferase inh inactive, GPT2 inh 1%[88.5 µM] and HEK cytotox 100µM*.
For COc1ccc(C(=O)N2CCCn3nc(C)c(-c4ccccc4-c4ccccc4)c32)cc1 the results were hNpr1 antagonist -22%[70.6 µM], 3T3 cytotox inconclusive, Luciferase inh inactive, GPT2 inh -30%[88.5 µM] and HEK cytotox 35µM*.
For Cc1ncsc1CCNC(=O)c1ccc2nc(-c3ccccc3)cn2c1 the results were hNpr1 antagonist 0%, 3T3 cytotox inconclusive, Luciferase inh inconclusive, GPT2 inh 1% and HEK cytotox inconclusive.
O=C1NCN(Cc2ccc(Cl)cc2)C12CCN(Cc1ccc(F)cc1)CC2 was read as hNpr1 antagonist -22%, 3T3 cytotox 14µM*, Luciferase inh inactive, GPT2 inh -30% and HEK cytotox 28µM*.
For Cc1cnc(CC2CCCN(C(=O)Cc3cccc(F)c3)C2)n1C(C)C (stereo unspecified) the results were 3T3 cytotox -28%, GPT2 inh -8% and HEK cytotox -15%.
Screening O=C(Cc1ccc(C(F)(F)F)cc1)NC1CCN(Cc2ccc(-c3ccsc3)cc2)C1 (stereo unspecified) returned 3T3 cytotox inconclusive, GPT2 inh -4% and HEK cytotox 35µM*.
Screening O=C(CCCc1c[nH]c2ccccc12)NCC(=O)N1CCCCCNC(=O)CC1c1ccccc1 (stereo unspecified) returned hNpr1 antagonist 7%, 3T3 cytotox inactive, Luciferase inh inactive, GPT2 inh -2% and HEK cytotox inactive.
Screening COc1ccc(C(=O)N[C@@H]2CN(C(=O)Nc3ccccc3)CCC[C@H]2O)cc1 returned hNpr1 antagonist -4%[70.6 µM], 3T3 cytotox inconclusive, Luciferase inh inactive, GPT2 inh 0%[88.5 µM] and HEK cytotox inconclusive.
`Cn1nc(C(=O)N2CCC[C@H](n3c(=O)n(CC4CC4)c4cccnc43)C2)c2ccccc21` gave 3T3 cytotox inconclusive, GPT2 inh inactive and HEK cytotox 32µM*.
`Cc1csc(NC(=O)c2nc3c(o2)CCN(Cc2ccc4[nH]ccc4c2)CC3)n1` gave hNpr1 antagonist -17%[70.6 µM], 3T3 cytotox inconclusive, Luciferase inh 35µM*, GPT2 inh inactive and HEK cytotox 100µM*.
CC1(C(=O)NCc2ccccc2)COCc2cnc(Nc3ccccc3)nc21 (stereo unspecified) was read as hNpr1 antagonist -29%[70.6 µM], 3T3 cytotox inconclusive, Luciferase inh inactive, GPT2 inh -12%[88.5 µM] and HEK cytotox inconclusive.
For CCOc1ccc(C(=O)N2CCN(C(=O)c3nnn4c3COC(c3ccc(Cl)cc3)C4)CC2)cc1 (stereo unspecified) the results were hNpr1 antagonist -4%, 3T3 cytotox inactive, Luciferase inh inactive, GPT2 inh inactive and HEK cytotox 8%.
